Source: PubChem BioAssay (NCI)
This is part of a sample that, as a whole, favours compounds with a hit. Of some 79,000 tested, about 15% had one in any assay. Active and inactive are the calls of the source. Rule as the data show it: active = growth inhibition above about 70%; inactive = the rest.

Assays:
[1] = NCI Yeast Anticancer Drug Screen. Data for the rad50 strain (AID 155);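 also: 0% = growth of vehicle-only cultures of the same strain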; details: S. cerevisiae rad50 strain growth inhibition, active compounds read high
How it was run: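 Relative growth inhibition (compound vs vehicle) was measured in yeast with a defined repair-gene alteration.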

[2] = NCI Yeast Anticancer Drug Screen. Data for the mec2-1 strain (AID 157); details: S. cerevisiae mec2-1 strain, active compounds read high
How it was run: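 Yeast mec2-1 mutant treated with compound. Readout: growth inhibition vs vehicle controls.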

[3] = NCI Yeast Anticancer Drug Screen. Data for the sgs1 mgt1 strain (AID 161);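 also: 0% = growth of cultures given vehicle only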; details: S. cerevisiae sgs1 mgt1 strain, active compounds read high
How it was run: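 Genetically altered yeast, compound exposure, growth inhibition relative to vehicle.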

[4] = NCI Yeast Anticancer Drug Screen. Data for the cln2 rad14 strain (AID 165);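 also: 0% = growth equal to vehicle treated cultures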; details: S. cerevisiae cln2 rad14 strain, active compounds read high
How it was run: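 cln2 rad14 yeast strain; compound exposure; growth inhibition read vs vehicle controls.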

[5] = NCI Yeast Anticancer Drug Screen. Data for the bub3 strain (AID 167); details: S. cerevisiae bub3 mutant strain, active compounds read high
How it was run: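 Screening used yeast with an engineered genetic alteration affecting cell cycle control. Compound-exposed cultures were compared with vehicle cultures, and reduced growth was taken as inhibition.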

[6] = NCI Yeast Anticancer Drug Screen. Data for the mlh1 rad18 strain (AID 175); details: S. cerevisiae mlh1 rad18 strain growth inhibition, active compounds read high
How it was run: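 Yeast w/ defined DNA-repair lesions; compound exposure; growth vs vehicle controls → % inhibition.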

[7] = at 5.0 µM (retest, dose inferred, filed as 0.5)
[8] = at 50.0 µM (retest, dose inferred, filed as 5.0)

Measured: growth inhibition

Cc1ccc(O)cc1CCCCO
inactive: [1]; [7] 2% | [1]; [8] -4% | [1]; at 50.0 µM -7.45% | [2]; [7] 0% | [2]; [8] -1% | [2]; at 50.0 µM -2.1% | [3]; [7] -1% | [3]; [8] -2% | [3]; at 50.0 µM -3.55% | [4]; [7] -2% | [4]; [8] 7% | [5]; [7] -11% | [5]; [8] 0% | [5]; at 50.0 µM -5.95% | [6]; [7] 0% | [6]; [8] -2% | [6]; at 50.0 µM -3.45%
active: [4]; at 50.0 µM 74.6%

CC(C)C1=CC23CCC4C(C)(C(=O)O)CCCC4(C)C2CC1C1C(=O)C=CC(=O)C13 (centres undefined)
inactive: [4]; at 50.0 µM 62% | [6]; at 50.0 µM 55.4%
active: [1]; [7] 86% | [1]; [8] 93% | [1]; at 50.0 µM 94.3% | [2]; [7] 81% | [2]; [8] 97% | [2]; at 50.0 µM 96.3% | [3]; [7] 82% | [3]; [8] 97% | [3]; at 50.0 µM 90.2% | [4]; [7] 75% | [4]; [8] 96% | [5]; [7] 91% | [5]; [8] 96% | [5]; at 50.0 µM 96.9% | [6]; [7] 88% | [6]; [8] 97%

O=C1C=C(O)c2cc(Br)ccc2C1=O.[Ag]
active: [1]; [7] 99% | [1]; [8] 99% | [1]; at 50.0 µM 99.6% | [2]; [7] 100% | [2]; [8] 99% | [2]; at 50.0 µM 99.5% | [3]; [7] 100% | [3]; [8] 99% | [3]; at 50.0 µM 99.7% | [4]; [7] 99% | [4]; [8] 99% | [4]; at 50.0 µM 99.5% | [5]; [7] 100% | [5]; [8] 99% | [5]; at 50.0 µM 99.7% | [6]; [7] 99% | [6]; [8] 99% | [6]; at 50.0 µM 99.1%

CCCCCCCCCCCCc1ccc(S(=O)(=O)O)cc1.[Zn+2]
active: [1]; at 50.0 µM 78.4% | [3]; at 50.0 µM 75.3% | [6]; [8] 71%
inactive: [1]; [7] -2% | [1]; [8] 55% | [2]; [7] 19% | [2]; [8] 27% | [2]; at 50.0 µM 13.2% | [3]; [7] -4% | [3]; [8] 59% | [4]; [7] 3% | [4]; [8] 38% | [4]; at 50.0 µM -49% | [5]; [7] -8% | [5]; [8] 35% | [5]; at 50.0 µM 6.15% | [6]; [7] -2% | [6]; at 50.0 µM 30.1%

CCCCc1cc2c(cc1O)CCC1C2CC[C@@]2(C)C1CC[C@@H]2O (some centres undefined)
active: [1]; [8] 96% | [2]; [8] 95% | [2]; at 50.0 µM 78.5% | [3]; [8] 95% | [3]; at 50.0 µM 80.6% | [4]; [8] 97% | [4]; at 50.0 µM 86.8% | [5]; [8] 96% | [5]; at 50.0 µM 81.7% | [6]; [8] 96% | [6]; at 50.0 µM 84.6%
inactive: [1]; [7] 5% | [1]; at 50.0 µM 67.5% | [2]; [7] -6% | [3]; [7] -5% | [4]; [7] 2% | [5]; [7] -27% | [6]; [7] -2%

CCc1cccc(CC)c1N=Nc1c(N)nc(N)[nH]c1=O
inactive: [1]; [7] -11% | [1]; [8] -6% | [1]; at 50.0 µM -4.8% | [2]; [7] -23% | [2]; [8] -9% | [2]; at 50.0 µM -32% | [3]; [7] -11% | [3]; [8] 6% | [3]; at 50.0 µM 39.8% | [4]; [7] 0% | [4]; [8] 2% | [4]; at 50.0 µM -21% | [5]; [7] -2% | [5]; [8] -3% | [5]; at 50.0 µM -19.8% | [6]; [7] 8% | [6]; [8] -30% | [6]; at 50.0 µM -11.7%

CC(=O)C(C=O)C(C)=O.CC(=O)CC(C)=O.CC(=O)CC(C)=O.[Ru]
inactive: [1]; [7] 4% | [1]; [8] 59% | [1]; at 50.0 µM 36.9% | [2]; [7] 60% | [3]; [7] 16% | [3]; [8] 61% | [3]; at 50.0 µM 50.5% | [4]; [7] 0% | [4]; [8] 44% | [4]; at 50.0 µM 36% | [5]; [7] -7% | [5]; [8] 33% | [5]; at 50.0 µM -1.3% | [6]; [7] 11% | [6]; [8] 66% | [6]; at 50.0 µM 52.8%
active: [2]; [8] 98% | [2]; at 50.0 µM 97.9%

C/C([O-])=C1\Cc2ccccc2C1=O.C/C([O-])=C1\Cc2ccccc2C1=O.CC[O-].CC[O-].[Ti+4]
active: [1]; at 50.0 µM 89% | [2]; at 50.0 µM 89.4% | [3]; at 50.0 µM 91.5% | [4]; at 50.0 µM 81% | [5]; at 50.0 µM 88.6% | [6]; at 50.0 µM 90.7%
inactive: [1]; [7] 25% | [1]; [8] 25% | [2]; [7] 17% | [2]; [8] 17% | [3]; [7] 4% | [3]; [8] 4% | [4]; [7] 4% | [4]; [8] 4% | [5]; [7] 4% | [5]; [8] 4% | [6]; [7] 20% | [6]; [8] 20%
